In ChEMBL document CHEMBL4296182, “CO-ADD screening of NIH NCI Diversity Set V”:
For part of these data: Entries with a potency or affinity are not part of this list.

What was measured:
Staphylococcus aureus = assay: Antibacterial activity against Staphylococcus aureus MRSA ATCC 43300 (CO-ADD:GP_020); MIC in CAMBH media using NBS plates, by Resazurin F(560/590); type: functional; details: Concentration 20 uM, ASSAY_TEST Inhibition of Bacterial Growth, detection method Resazurin, Fluorescence (ex560/em590), MEDIA CAMHB, plate type 384well, CORNING #3640, time 18 hr
Acinetobacter baumannii = assay: Antibacterial activity against Acinetobacter baumannii ATCC 19606 (CO-ADD:GN_034); MIC in CAMBH media using NBS plates, by Resazurin F(560/590); type: functional; details: Concentration 20 uM, ASSAY_TEST Inhibition of Bacterial Growth, detection method Resazurin, Fluorescence (ex560/em590), MEDIA CAMHB, plate type 384well, CORNING #3640, time 18 hr
Escherichia coli = assay: Antibacterial activity against Escherichia coli ATCC 25922 (CO-ADD:GN_001); MIC in CAMBH media using NBS plates, by Resazurin F(560/590); type: functional; details: Concentration 20 uM, ASSAY_TEST Inhibition of Bacterial Growth, detection method Resazurin, Fluorescence (ex560/em590), MEDIA CAMHB, plate type 384well, CORNING #3640, time 18 hr
Klebsiella pneumoniae = details: Concentration 20 uM; ASSAY_TEST Inhibition of Bacterial Growth; detection method Absorption (OD600); MEDIA CAMHB; plate type 384well; NBS; CORNING #3640; time 18 hr
Candida albicans = details: 20 µM
Cryptococcus neoformans = details: Concentration 20 uM; ASSAY_TEST Inhibition of Fungal Growth; detection method Resazurin; Absorption (OD600-OD570); plate type 384well; NBS; CORNING #3640

SMILES	Inhibition (Staphylococcus aureus)	Inhibition (Acinetobacter baumannii)	Inhibition (Escherichia coli)	Inhibition (Klebsiella pneumoniae)	Inhibition (Candida albicans)	Inhibition (Cryptococcus neoformans)
CCOC(=O)Nc1ccc(C(=O)/C=C/c2ccccc2)cc1	8.55%	3.76%	-2.1%	17.43%	6.26%	-5.25%
O=C(Oc1ccccc1)c1cccc2cccc(C(=O)Oc3ccccc3)c12	17.84%	0.5%	-0.78%	14.06%	7.13%	-3.03%
Cc1cc(C)n2c(C)nnc2c1	-1.68%	-10.08%	5.69%	10.38%	-0.15%	-3%
CCCCNC(=O)Nc1ccccc1CC	14.67%	10.42%	0.25%	11.35%	3.55%	-6.96%
Oc1ccccc1-n1c(-c2ccccc2)ccc1-c1ccccc1	3.47%	1.43%	1.29%	19.15%	11.1%	-2.48%
CC(C)(c1cc(Cl)c(O)c(CN2CCOCC2)c1)c1cc(Cl)c(O)c(CN2CCOCC2)c1	-6.13%	0.12%	12.95%	0.6%	-1.62%	-0.13%
Cc1nc(NC(=N)N(C)C)nc(O)c1C	4.99%	-6.08%	5.79%	6.63%	0.54%	-10.51%
CN(C)c1ccc(/C=C/C(=O)c2cc(Cl)ccc2O)cc1	14.9%	-19.64%	10.48%	1%	8.13%	-6.08%
CC1=NN(c2ccccc2)C(=O)C1C(=S)SC1CC(=O)NC1=O (stereo unspecified)	3.9%	14.97%	-13.13%	16.67%	6.57%	3.97%
CC1CC=C(O)C12OCC(C)(C)CO2 (stereo unspecified)	3.19%	-6.5%	5.59%	14.38%	0.02%	-5.4%
Cc1[nH]c(=O)n(C(C)C)c(=O)c1Br	12.85%	-11.08%	12.66%	5.3%	0.37%	-6.73%
CCCNC(=O)Nc1ccc(C)cc1C	1.69%	10.44%	-6.23%	17.61%	5.41%	-2.02%
Cc1cc(C)c2c(SC(C)C)nc(N)nc2n1	-0.52%	-6.63%	2.33%	4.23%	0.54%	-10.66%
COc1ccc(Br)c2c1C(=O)CC2	10.21%	-14.67%	12.53%	-2.44%	20.7%	-15.03%
NCc1c(O)ccc2ccccc12	7.19%	-7.97%	-11.88%	11.42%	3.27%	15.16%
O=C(Nc1ccc(C2=NCCCN2)cc1)Nc1ccc(C2=NCCCN2)cc1	7.85%	9.82%	-5.49%	24.63%	1.67%	-6.84%
c1cc(-n2nnc3cnccc32)ccn1	13.16%	-18.41%	12.03%	-0.91%	-1.34%	-8.76%
OC(C#Cc1ccccc1)(c1ccccc1)c1ccccc1	14.7%	1.28%	-2.05%	4.96%	3.27%	-7.2%
COc1cccc(OCC(O)CN2CCN(c3ccccc3)CC2)c1 (stereo unspecified)	10.13%	-11.48%	-4.05%	23.2%	-2.19%	-13.63%
Clc1c(Cl)c(Cl)c2[nH]nnc2c1Cl	-10.41%	-8.91%	8.31%	1.32%	18.5%	-10.27%
O=C1c2ccccc2C(=O)C1c1ccccn1	-5.11%	-11.28%	2.88%	6.77%	5.19%	-6.9%
